High-throughput results: PubChem, National Center for Advancing Translational Sciences (NCATS)
FMDV inh = foot and mouth disease virus antiviral activity. FMDV antiviral cell-based qHTS. Potency, µM (doses to about 57.9 µM), for inactives: at the highest dose activity change, negative = inhibition, hits mostly inhibitors. hit rate 1.2% among 410,000. AID 1159524; calls by dose curve; tested in HEK293T cells; further: read-out not given here; potency means the concentration at half of the fitted maximal effect; on the % scale 0 is the no-effect control and ±100 the full control effect; nearly all actives have a fitted effect of over 45% in size
Cycloheximide cs = counter-screen for Shiga toxin inhibitors: cycloheximide protein synthesis inhibition; cell reporter, cycloheximide protein synthesis inhibition counterscreen; max response, %; hit rate 12% among 300,000; AID 2314; in the data active means max response mostly above about 13%, no sharp cut-off; inactive means mostly below about 14%; further: read at 38.3 µM for the half of the compounds with a filed dose; 0% is about no effect
Marburg entry inh = Marburg virus entry inhibition; AID 540276; hit rate 1.8% among 300,000; Marburg virus pseudotyped entry inhibition, cell reporter; Potency, µM (highest dose often 37.8 µM), inactives show at the top dose activity change, negative = inhibition, actives largely listed as inhibitors; calls by dose curve; tested in HEK293 cells; further: potency means the concentration at half of the fitted maximal effect; on the % scale 0 is the no-effect control and ±100 the full control effect
Shiga toxin inh = Shiga toxin inhibition. Vero cells, Shiga toxin protein synthesis inhibition reporter. inhibition, % at 38.7 µM. hit rate 9.2% among 290,000. AID 2315; in the data active means inhibition mostly above about 28%, no sharp cut-off; inactive means mostly below about 43%; further: 0% is about no effect
LASV entry inh = Lassa virus entry inhibition; Lassa virus pseudotype entry inhibition, cell reporter; Potency, µM (highest dose often 37.9 µM), without a hit: top-dose activity change, negative = inhibition, usual class: inhibitors; hit rate 1.2% among 300,000; calls by dose curve; tested in HEK293 cells; further: potency means the concentration at half of the fitted maximal effect; on the % scale 0 is the no-effect control and ±100 the full control effect; nearly all actives have a fitted effect of over 50% in size
HCV inhibitor = inhibitors of hepatitis C virus infection | Huh7.5.1 HCVcc-Cre infection, luciferase reporter, 44 h | Potency, µM (top dose mostly 41.8 µM), without a hit: at the highest dose activity change, negative = inhibition, usual class: inhibitors | hit rate 3.4% among 340,000 | AID 651820; active means well fitted inhibition curve with a large enough effect; inconclusive means small, poorly fitted or top-dose-only effect, or another doubt; inactive means no such curve, though single readings can be large or run the other way; further: potency means the concentration at half of the fitted maximal effect; on the % scale 0 is the no-effect control and ±100 the full control effect
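Luciferase read-out (15 sec integration) after a 15 min room-temperature substrate step quantifies HCVcc-Cre infection. Cells, 1,000 per well, had compound added 4 h post-plating, then virus at ~0.5 moi, and were cultured 44 h.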
Starred values were filed as active, the others as inactive; ? = inconclusive; · = not tested or not shown; [ ] = remark or other dose. Compounds with a hit are over-represented: about 13% of the library has one in this group of screens.

SMILES	FMDV inh	Cycloheximide cs	Marburg entry inh	Shiga toxin inh	LASV entry inh	HCV inhibitor
COc1cccc(N/N=C/c2cccc(Br)c2O)c1	23.0%	29.6*	11.2µM*	88.3*	0.1%	?
CCN(CC1CCCO1)C(=O)c1cc(COc2ccc(F)cc2F)on1 (centres undefined)	12.9%	6.7	14.2%	17.0	-1.1%	·
CCc1cc(CNC(=O)c2ccc3nc(Cc4ccc(OC)c(OC)c4)oc3c2)on1	-21.1%	33.3	·	21.7	·	4.47µM*
CCC(=O)N(C1=C(NC(C)C)C(=O)c2ccccc2C1=O)C(C)C	?	-2.9	·	-9.3	·	15.4%
Nc1ccc(Oc2ccc(Br)cc2)cc1	2.0%	10.9	18.1%	10.3	-3.4%	?
COc1cccc2c(=O)cc(C)n(CC(=O)Nc3cccc(C)c3)c12	?	-6.0	-38.9%	-17.5	-30.1%	8.91µM*
Cc1[nH]n(-c2ncc(-c3ccccc3)s2)c(=O)c1C(c1ccc(Br)cc1)C(C#N)C#N (centres undefined)	28.2µM*	14.0	22.2%	41.4	7.9%	8.5%
O=C(Nc1nc(-c2ccc3c(c2)OCCO3)cs1)C1CCCC1	-10.4%	48.9*	·	148.9*	·	?
C/C(=N/NC(=O)c1ccoc1C)c1ccc(NC(=O)C2CCCC2)cc1	20.8%	58.1*	-11.6%	65.1*	?	41.6%
Cc1ccc(O)c(-c2cc(-c3ccccc3F)[nH]n2)c1	50.1%	35.2*	25.4%	104.0*	-1.7%	?
O=C(CCCc1ccccc1)NC12CC3CC(CC(C3)C1)C2	33.5%	45.5*	·	·	·	4.1%
COc1ccc(CNC2CCN(Cc3ccccc3)CC2)cc1	-13.0%	-2.3	·	-2.4	·	?
O=C(Nc1cccc2ncccc12)c1ccc2c(c1)OCCO2	-7.5%	2.0	3.4%	0.9	11.8%	2.1%
Cc1ccccc1C(O)c1cccnc1 (centres undefined)	-23.8%	0.3	15.5%	7.7	17.7%	14.8%
FC(F)(F)c1nnc2ccc(Cl)nn12	10.9%	1.5	-11.2%[46.1 µM]	-10.3	39.3%[46.1 µM]	3.0%
Cn1nnnc1SCc1cccc2ccccc12	9.0%	6.9	-22.8%[46.1 µM]	25.1	-12.4%	0.0%
Cc1cc(=O)n2nc(-c3ccccc3)sc2n1	32.5%	38.5*	18.2%	61.0*	23.0%	-2.9%
O=C(NNC(=S)NCc1ccco1)c1ccc(Cl)s1	13.6%	-3.3	0.6%	-1.9	13.3%	10.9%
COc1ccccc1OCc1cc(C(=O)N(C)CCC2CCOCC2)no1	60.3%	·	·	·	·	·
CN(C)CCCN(C(=O)c1cccs1)c1nc(-c2ccccc2)cs1	-8.5%	-2.8	?	13.6	-26.1%	?
CC1CCN(S(=O)(=O)c2ccc(NC(=O)[C@@H]3CCCC[C@@H]3C(=O)O)cc2)CC1	26.5%	-4.5	-11.7%[46.1 µM]	1.3	1.9%	1.3%
O=C(Nc1ccc(O)c2c(=O)cc(-c3cccc(Cl)c3)oc12)c1ccccc1Cl	-10.3%	-6.2	·	2.1	·	?
O=C(NC1=NCCS1)c1csc2ccccc12	48.1%	39.3*	-1.4%	58.8*	?	7.08µM*
COC(=O)c1cc(OC)c(OC)cc1NC(=O)CC1CCCCC1	-3.7%	3.8	-3.9%	2.8	-6.4%	-4.6%
O=C(Cn1c(O)c(/C=C2\C=Nc3ccccc32)sc1=O)Nc1ccc2c(c1)OCO2	·	29.2*	-4.7%	-6.6	16.7%	?
SMILES	FMDV inh	Cycloheximide cs	Marburg entry inh	Shiga toxin inh	LASV entry inh	HCV inhibitor
CCOC(=O)C1=C(COC(=O)/C=C/c2cccc(OC)c2OC)NC(=O)NC1C (centres undefined)	31.5%	39.8*	5.8%	53.1*	20.0%	·
CN(c1ccccc1)S(=O)(=O)c1cccc(NC(=O)CSc2nnc(N)s2)c1	?	1.2	18.4µM*	-8.9	?	?
CC(=O)c1ccc(NC(=O)CN2CCCC2)cc1	11.0%	27.1*	?	27.5*	23.1%[46.1 µM]	28.7%
CCOC(=O)Cc1csc(NC(=O)c2ccc(C)cc2)n1	-11.4%	33.6*	-3.1%[46.1 µM]	90.9*	·	21.5%
CN(C)S(=O)(=O)c1cccc(NC(=O)C(c2ccccc2)c2ccccc2)c1	5.4%	-2.0	?	-5.1	·	10.1%
CC(=O)Nc1ccc(C(=O)CSc2nnnn2C(C)C)cc1	46.2%	21.3*	19.5%	80.5*	-6.4%	-1.3%
O=S(=O)(Nc1cccc(S(=O)(=O)N2CCCC2)c1)c1ccc(Br)cc1	-4.7%	·	·	·	·	·
Cc1ccc(NC(=O)Cn2ncn3c(cc4ccccc43)c2=O)cc1F	-12.9%	-2.4	?	13.3	-14.0%[46.1 µM]	-9.2%
C=C(C)COc1ccc(-c2[nH]ncc2-c2ccccc2OC)c(O)c1	-29.6%	-5.5	7.94µM*	-18.3	?	?
O=C(Nc1cccc(NC(=O)c2cccnc2)c1)c1cccnc1	·	-3.6	-1.5%	-3.5	22.0%	1.2%
Cc1nc(-c2ccc(F)cc2)c(CC(=O)Nc2ccc(C)c(S(=O)(=O)N3CCOCC3)c2)s1	?	2.1	5.01µM*	-8.2	?	7.94µM*
Nn1cnnc1SCC(=O)Nc1ccc2c(c1)OCCO2	·	11.6*	17.6%	13.9	19.8%	1.1%
O=C(Nc1cc(F)ccc1F)c1cnn2c(C(F)F)cc(-c3ccccc3)nc12	-13.4%	·	6.4%[46.1 µM]	·	4.6%[46.1 µM]	·
CCCC(=O)Nc1nnc(SCC(=O)Nc2nc(C)cs2)s1	-4.0%	1.4	-0.2%	3.8	2.9%	?
COc1ccc(NC2=C(NC(C)=O)C(=O)c3ccccc3C2=O)cc1	0.0%	6.8	?	25.0	?	?
Cc1ccc(OCCC(=O)OCC(=O)Nc2cc(C)cc(C)c2)cc1	0.0%	-1.9	·	-4.6	·	-2.2%
COc1ccc(NC(=O)CN2CCCCC2)cc1	23.8%	34.4*	3.5%	65.9	?	?
Cc1c(C(=O)Nc2cc(F)cc(F)c2)cnn1-c1ccccc1	44.2%	51.6*	·	·	·	11.2µM*
CCNC(=O)C(=O)NCC1OCCCN1S(=O)(=O)c1ccc(F)cc1C (centres undefined)	-8.3%	-3.0	-3.8%	9.9	14.3%	19.8%
CCOC(=O)/C(C#N)=C/c1c(Oc2cccc(C)c2)nc2c(C)cccn2c1=O	-14.0%	-0.8	22.9%	-9.1	4.8%	42.7%
CCN(CC)S(=O)(=O)c1cccc(NC(=O)CN(C)Cc2cccc(OC)c2)c1	?	-4.1	23.1µM*	-19.3	11.2µM*	?
O=C(CNC1CCCC1)Nc1ccc(S(=O)(=O)N2CCCCC2)cc1	11.7%	-1.2	-3.6%[46.1 µM]	-1.2	?	-4.8%
C=CCn1c(CC(=O)OC)csc1=Nc1ccc(C(C)=O)cc1	13.6%	33.0*	4.0%	62.8*	-27.2%	-0.2%
N#Cc1nn(-c2c(Cl)cc(C(F)(F)F)cc2Cl)c(N)c1S(=O)C(F)(F)F (centres undefined)	15.6%	-0.2	·	-2.0	·	·
CCOC(=O)N1CCN(C(=O)c2c(C)nn(-c3cccc(C)c3)c2-n2cccc2)CC1	-24.3%	·	·	·	-7.1%[46.1 µM]	·
Cc1csc(NC(=O)c2ccc3c(c2)OCO3)n1	12.1%	30.8*	?	71.2*	7.08µM*	0.0%
CC(=O)N1CCC2(CC1)CN(Cc1cc(C(F)(F)F)cc(C(F)(F)F)c1)C2	-8.7%	·	·	·	·	·
CC(=O)Nc1ccc(Oc2ccccc2)cc1	-4.2%	-1.5	·	3.4	·	12.4%
